# In PubChem BioAssay (NCI):
# This is part of a sample that, as a whole, favours compounds with a hit. Of some 83,000 tested, about 20% had one in any assay.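 Cell lines were cultured in 96-well plates, exposed to a single compound concentration, and assessed for percent growth 48 hours later.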 Values without a mark were called inactive. Calls of active or inactive are those of the source. Rule for the calls: active = growth percent below 10; inactive = the rest.
# Tested on: HL-60(TB) leukemia
# Assay: NCI-60 one-dose screen, 48 h (100 = growth as untreated, 0 = no growth, -100 = all killed)
# Settings: 10 µM unless noted
row,SMILES,growth
1,COc1ccc(NCc2cn(-c3ccc(C(=O)O)cc3)nc2-c2cc(C(F)(F)F)cc(C(F)(F)F)c2)cc1,90.6%
2,COc1ccc(NC(=O)[C@H](C)NC(=O)OC(C)(C)C)cc1C(=O)Nc1cccc(-c2cc(=O)c3c(OC)c(OC)c(OC)cc3o2)c1,2.88% (active)
3,COc1ccc(Cn2cc3c(c2-c2ccccc2)CCCc2cnoc2-3)cc1[N+](=O)[O-],27%
4,C[C@@H]1C[C@H]2C(=O)O[C@@H](C)C(NC(=O)[C@H](Cc3cc(F)cc(F)c3)NC(=O)Nc3ccc(C4CC4)cc3F)C(=O)N3CCC[C@H]3C(=O)N3CCCC[C@H]3C(=O)N[C@@H](CO)C(=O)N2C1 (stereo partly specified),11.5%
5,CN1CCN(Cc2ccc(NC(=O)c3cncc(C#Cc4cnc5ccc(OC6CCOCC6)nn45)c3)cc2C(F)(F)F)CC1,-43.8% (active)
6,O=C(Nc1cccc(Cl)c1)Nc1nc2ccc([N+](=O)[O-])cc2o1,0.103% (active)
7,NS(=O)(=O)c1ccc(Nc2nc(N/N=C/c3ccc(C(F)(F)F)cc3)nc(Nc3ccccc3)n2)cc1,48.9%
8,CCN(CC)CCn1c2ccc(O)cc2c2sc3cc(OC)ccc3c(=O)c21,16.5%
9,CCCCc1nc(/C=N/Nc2nc(Nc3ccccc3)nc(Nc3ccc(S(N)(=O)=O)cc3)n2)c(Cl)[nH]1,118%
10,O=C(/C=C/Nc1ccc(S(=O)(=O)O)cc1)c1ccc(F)cc1,102%
11,CC(C)C(/C=C/c1[nH]ncc1-c1cc(Cl)ccc1O)N1CCOCC1 (stereo unspecified),93.5%
